Consider 2 sequences from paper PMC7862700, “An all-to-all approach to the identification of sequence-specific readers for epigenetic DNA modifications on cytosine”.

Common to all, as to test: DAPPL (digital affinity profiling via proximity ligation, sequencing); 10 mM Tris-HCl pH 7.5, 50 mM NaCl, 1 mM DTT, 4% glycerol, room temperature, 30 min; GST-TFs on glutathione beads, 16-mer random dsDNA library, 0.1% formaldehyde crosslink after washing; high values mean tight binding
Common to all, as to settings: protein: recombinant; tags: N-terminal GST; dsDNA, one strand shown

One test concerns the target T1, FLI1 (Homo sapiens, UniProt Q01543 1-452).
T1 sequence: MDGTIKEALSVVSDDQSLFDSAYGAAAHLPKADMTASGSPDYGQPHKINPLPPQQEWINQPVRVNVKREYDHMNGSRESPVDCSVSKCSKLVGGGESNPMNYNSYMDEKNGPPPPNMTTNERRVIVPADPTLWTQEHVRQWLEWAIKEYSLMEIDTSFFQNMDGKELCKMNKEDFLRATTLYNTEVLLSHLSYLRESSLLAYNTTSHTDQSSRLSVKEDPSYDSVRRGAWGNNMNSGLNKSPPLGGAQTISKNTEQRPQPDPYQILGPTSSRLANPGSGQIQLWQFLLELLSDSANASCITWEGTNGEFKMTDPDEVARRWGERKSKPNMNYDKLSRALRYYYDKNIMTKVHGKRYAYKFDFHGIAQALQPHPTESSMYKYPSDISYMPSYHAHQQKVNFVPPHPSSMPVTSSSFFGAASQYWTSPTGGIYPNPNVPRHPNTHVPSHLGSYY
The method, boiled down:
(§1)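 Sequencing on an Illumina NextSeq500 followed washing, crosslinking with 0.1% formaldehyde, proximity ligation (BsaI/T4 ligase, 1 h, 37 °C) and PCR amplification of pools that had been incubated for 30 min at room temperature with 200 nmole of a random double-stranded 16-mer DNA library in Tris/NaCl/DTT/glycerol buffer. Each pool held DNA-barcoded human transcription factors, expressed in yeast as GST fusions and captured on glutathione beads, plus a tag-only sample. Binding signal is a hexamer's read frequency for a factor divided by its frequency in the tag-only sample.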

The target in a further test is T2, ELK1 (Homo sapiens, UniProt P19419 1-428).
T2 sequence: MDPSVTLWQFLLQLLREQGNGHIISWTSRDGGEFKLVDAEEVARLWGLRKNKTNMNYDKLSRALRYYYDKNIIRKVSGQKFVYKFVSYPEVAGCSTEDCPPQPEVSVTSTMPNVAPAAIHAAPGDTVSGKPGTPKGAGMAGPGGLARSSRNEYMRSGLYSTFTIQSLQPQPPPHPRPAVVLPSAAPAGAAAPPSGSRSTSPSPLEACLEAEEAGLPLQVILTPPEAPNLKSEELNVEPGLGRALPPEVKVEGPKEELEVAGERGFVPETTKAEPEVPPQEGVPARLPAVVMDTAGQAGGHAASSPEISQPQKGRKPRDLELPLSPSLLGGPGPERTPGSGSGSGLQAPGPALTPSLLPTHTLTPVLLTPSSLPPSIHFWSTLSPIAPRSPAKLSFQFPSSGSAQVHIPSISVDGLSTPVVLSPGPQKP
The method, boiled down: as §1

The target of the next test is T3, GABPA (Homo sapiens, UniProt Q06546 1-454).
T3 sequence: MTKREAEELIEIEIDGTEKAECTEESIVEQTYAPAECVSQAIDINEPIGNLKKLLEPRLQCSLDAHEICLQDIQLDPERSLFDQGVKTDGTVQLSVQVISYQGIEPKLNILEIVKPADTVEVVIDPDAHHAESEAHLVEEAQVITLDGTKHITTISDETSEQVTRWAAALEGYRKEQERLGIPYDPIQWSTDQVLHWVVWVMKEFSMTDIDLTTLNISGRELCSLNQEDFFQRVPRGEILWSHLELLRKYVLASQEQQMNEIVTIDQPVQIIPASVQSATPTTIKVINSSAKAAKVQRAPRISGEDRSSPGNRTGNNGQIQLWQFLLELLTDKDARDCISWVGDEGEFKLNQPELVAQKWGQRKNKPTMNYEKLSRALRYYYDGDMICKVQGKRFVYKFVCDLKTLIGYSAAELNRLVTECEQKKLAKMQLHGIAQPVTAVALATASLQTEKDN
The method, boiled down:
as §1

Another test addresses T4, ERG (Homo sapiens, UniProt P11308 1-479).
T4 sequence: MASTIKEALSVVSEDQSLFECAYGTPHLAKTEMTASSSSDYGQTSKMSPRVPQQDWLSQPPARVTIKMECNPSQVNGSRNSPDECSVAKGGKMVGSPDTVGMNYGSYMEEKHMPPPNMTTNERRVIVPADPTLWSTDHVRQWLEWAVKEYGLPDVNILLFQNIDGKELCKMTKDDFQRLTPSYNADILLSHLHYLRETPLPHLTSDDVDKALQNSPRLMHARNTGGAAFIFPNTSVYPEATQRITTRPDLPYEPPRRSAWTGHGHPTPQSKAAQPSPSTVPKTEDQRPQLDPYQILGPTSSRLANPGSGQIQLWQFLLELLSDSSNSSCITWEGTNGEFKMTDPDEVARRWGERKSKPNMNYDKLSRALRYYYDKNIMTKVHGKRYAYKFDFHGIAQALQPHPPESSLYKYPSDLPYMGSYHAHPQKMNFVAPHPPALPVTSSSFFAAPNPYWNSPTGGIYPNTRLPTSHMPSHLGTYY
Summed up: as §1

For the next test, the target named is ELF1 (Homo sapiens, UniProt P32519 1-619). The method, boiled down:
as §1

A further test deals with T5, EHF (Homo sapiens, UniProt Q9NZC4 1-300).
T5 sequence: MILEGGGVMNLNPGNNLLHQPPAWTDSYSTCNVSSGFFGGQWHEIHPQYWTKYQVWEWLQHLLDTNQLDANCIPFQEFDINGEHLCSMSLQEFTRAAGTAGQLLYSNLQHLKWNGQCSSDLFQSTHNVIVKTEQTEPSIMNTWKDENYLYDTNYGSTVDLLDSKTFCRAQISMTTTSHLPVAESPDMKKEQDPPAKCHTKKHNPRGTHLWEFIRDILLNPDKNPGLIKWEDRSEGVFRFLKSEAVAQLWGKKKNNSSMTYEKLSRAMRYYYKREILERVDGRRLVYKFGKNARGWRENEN
The method, boiled down: as §1

The target in the next test is SPI1 (Homo sapiens, UniProt P17947 1-270). The method, boiled down:
as §1

The target in another test is SPIB (Homo sapiens, UniProt Q01892 1-262). Summed up:
as §1

The target of another test is T6, ELK3 (Homo sapiens, UniProt P41970 1-407).
T6 sequence: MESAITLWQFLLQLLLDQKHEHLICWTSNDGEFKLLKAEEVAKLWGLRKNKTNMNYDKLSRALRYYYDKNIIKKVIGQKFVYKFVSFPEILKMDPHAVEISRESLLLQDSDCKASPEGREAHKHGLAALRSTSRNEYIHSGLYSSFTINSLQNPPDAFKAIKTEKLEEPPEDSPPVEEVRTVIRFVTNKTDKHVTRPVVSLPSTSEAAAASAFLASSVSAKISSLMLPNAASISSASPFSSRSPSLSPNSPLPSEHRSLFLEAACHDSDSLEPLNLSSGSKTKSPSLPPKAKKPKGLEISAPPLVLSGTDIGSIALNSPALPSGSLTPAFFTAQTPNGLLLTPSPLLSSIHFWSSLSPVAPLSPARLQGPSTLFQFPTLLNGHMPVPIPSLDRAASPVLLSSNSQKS
The method, boiled down:
as §1

Another test has as its target T7, FEV (Homo sapiens, UniProt Q99581 1-238).
T7 sequence: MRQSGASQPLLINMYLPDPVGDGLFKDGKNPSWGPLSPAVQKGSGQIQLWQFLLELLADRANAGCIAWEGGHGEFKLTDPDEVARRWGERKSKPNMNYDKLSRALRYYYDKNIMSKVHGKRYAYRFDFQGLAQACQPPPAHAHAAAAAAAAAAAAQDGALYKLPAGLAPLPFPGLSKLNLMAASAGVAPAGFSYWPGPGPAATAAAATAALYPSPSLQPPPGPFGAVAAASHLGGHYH
The method, boiled down:
as §1

In another test the target is ETV5 (Homo sapiens, UniProt P41161 1-510). Summed up: as §1
Chain of ETV5 (P41161 whole entry): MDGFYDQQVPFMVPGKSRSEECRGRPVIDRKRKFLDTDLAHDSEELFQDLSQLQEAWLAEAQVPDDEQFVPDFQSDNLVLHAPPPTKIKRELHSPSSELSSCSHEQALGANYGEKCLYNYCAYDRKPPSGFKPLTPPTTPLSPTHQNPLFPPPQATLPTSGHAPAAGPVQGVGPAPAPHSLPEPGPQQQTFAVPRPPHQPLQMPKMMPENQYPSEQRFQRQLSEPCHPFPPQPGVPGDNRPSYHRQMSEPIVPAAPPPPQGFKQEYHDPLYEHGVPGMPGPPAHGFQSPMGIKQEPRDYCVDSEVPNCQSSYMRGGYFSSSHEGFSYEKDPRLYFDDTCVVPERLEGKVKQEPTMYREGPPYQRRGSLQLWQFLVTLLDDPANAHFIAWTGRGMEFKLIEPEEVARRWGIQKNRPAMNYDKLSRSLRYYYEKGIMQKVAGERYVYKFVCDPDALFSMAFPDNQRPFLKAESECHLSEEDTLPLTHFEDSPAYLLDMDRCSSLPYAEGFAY
In the next test the target is T8, SPIC (Homo sapiens, UniProt Q8N5J4 1-248).
T8 sequence: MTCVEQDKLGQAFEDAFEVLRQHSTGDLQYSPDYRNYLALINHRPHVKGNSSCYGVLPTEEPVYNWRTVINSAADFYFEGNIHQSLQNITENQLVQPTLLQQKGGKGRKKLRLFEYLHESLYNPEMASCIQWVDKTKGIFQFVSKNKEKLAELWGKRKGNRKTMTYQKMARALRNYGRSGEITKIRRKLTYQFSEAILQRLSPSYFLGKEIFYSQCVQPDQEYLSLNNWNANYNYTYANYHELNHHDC
The method, boiled down: as §1

The target in a further test is ELF4 (Homo sapiens, UniProt Q99607 1-663). The method, boiled down: as §1
Chain of ELF4 (Q99607 whole entry): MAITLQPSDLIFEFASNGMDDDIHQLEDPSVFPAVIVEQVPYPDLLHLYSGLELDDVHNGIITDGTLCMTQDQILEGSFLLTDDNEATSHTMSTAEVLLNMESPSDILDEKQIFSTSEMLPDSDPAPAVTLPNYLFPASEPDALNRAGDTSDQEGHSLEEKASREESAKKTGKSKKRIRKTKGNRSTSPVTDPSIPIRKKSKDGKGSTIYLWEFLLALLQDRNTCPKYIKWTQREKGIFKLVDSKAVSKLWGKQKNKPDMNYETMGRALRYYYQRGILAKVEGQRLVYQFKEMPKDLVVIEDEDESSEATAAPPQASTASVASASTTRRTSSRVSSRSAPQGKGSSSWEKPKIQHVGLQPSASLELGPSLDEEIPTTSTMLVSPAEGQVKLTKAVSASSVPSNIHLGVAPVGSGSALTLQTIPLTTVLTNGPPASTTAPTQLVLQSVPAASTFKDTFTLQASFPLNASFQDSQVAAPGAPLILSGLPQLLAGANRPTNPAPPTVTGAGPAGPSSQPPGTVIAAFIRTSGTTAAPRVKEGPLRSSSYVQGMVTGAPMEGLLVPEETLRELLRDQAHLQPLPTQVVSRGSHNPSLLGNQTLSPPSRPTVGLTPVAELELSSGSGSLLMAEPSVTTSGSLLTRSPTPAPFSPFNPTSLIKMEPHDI
For the next test, the target named is T9, ELK4 (Homo sapiens, UniProt P28324-2 1-405).
T9 sequence: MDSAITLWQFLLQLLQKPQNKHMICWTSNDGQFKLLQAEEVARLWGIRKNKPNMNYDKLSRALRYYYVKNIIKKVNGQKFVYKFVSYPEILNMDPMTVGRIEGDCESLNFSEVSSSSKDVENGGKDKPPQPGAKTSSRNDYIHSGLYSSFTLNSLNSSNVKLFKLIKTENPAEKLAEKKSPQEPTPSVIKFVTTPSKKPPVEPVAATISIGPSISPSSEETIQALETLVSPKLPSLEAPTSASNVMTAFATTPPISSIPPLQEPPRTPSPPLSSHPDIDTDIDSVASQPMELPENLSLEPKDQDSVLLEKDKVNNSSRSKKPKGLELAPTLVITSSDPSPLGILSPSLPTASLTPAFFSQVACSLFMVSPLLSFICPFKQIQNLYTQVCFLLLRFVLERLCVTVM
Summed up:
as §1

Another test deals with T10, ETV2 (Homo sapiens, UniProt O00321 1-342).
T10 sequence: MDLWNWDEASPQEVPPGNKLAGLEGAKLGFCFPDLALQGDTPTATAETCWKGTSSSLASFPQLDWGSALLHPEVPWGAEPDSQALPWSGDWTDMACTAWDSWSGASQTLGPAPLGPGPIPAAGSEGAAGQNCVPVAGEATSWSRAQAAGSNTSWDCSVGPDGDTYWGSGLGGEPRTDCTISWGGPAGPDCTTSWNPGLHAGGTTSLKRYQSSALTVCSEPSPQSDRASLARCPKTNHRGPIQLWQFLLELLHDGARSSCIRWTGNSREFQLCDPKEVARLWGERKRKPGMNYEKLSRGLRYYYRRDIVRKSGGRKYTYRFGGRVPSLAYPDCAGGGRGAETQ
Summed up:
as §1

Another test deals with T11, ELF3 (Homo sapiens, UniProt P78545 1-371).
T11 sequence: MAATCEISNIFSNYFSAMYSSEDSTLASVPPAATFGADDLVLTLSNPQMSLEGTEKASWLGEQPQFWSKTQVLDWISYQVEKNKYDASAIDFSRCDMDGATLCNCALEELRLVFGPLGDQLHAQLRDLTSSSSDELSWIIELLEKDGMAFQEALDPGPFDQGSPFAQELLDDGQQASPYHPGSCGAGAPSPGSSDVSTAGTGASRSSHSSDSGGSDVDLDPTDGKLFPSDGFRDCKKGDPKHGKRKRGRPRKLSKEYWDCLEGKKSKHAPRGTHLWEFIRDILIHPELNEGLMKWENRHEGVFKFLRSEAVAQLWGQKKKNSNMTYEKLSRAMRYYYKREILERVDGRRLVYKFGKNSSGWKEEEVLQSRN
The method, boiled down:
as §1

The next test addresses ETV1 (Homo sapiens, UniProt P50549 1-477). The method, boiled down:
as §1

Chain of ETV1 (P50549 whole entry): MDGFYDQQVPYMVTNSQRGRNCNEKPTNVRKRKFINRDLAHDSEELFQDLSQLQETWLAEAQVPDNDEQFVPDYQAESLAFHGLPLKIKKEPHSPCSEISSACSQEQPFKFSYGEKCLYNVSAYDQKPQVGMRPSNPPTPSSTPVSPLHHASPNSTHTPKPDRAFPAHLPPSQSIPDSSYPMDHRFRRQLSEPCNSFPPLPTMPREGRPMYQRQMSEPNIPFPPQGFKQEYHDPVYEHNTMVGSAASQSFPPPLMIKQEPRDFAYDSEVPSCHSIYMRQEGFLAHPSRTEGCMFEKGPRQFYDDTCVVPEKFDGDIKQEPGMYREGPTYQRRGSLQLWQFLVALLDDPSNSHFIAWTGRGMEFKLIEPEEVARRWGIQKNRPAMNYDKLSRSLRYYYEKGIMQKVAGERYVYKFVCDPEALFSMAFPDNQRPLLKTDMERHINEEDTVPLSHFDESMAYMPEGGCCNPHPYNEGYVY
Chain of SPIB (Q01892 whole entry): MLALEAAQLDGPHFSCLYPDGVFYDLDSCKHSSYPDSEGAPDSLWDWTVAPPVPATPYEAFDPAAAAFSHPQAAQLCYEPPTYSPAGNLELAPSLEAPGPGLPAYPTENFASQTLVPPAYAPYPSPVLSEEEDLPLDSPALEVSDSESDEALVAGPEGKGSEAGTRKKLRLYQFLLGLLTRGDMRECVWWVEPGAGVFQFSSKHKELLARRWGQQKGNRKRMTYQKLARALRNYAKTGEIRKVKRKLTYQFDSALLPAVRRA
Chain of ELF1 (P32519 whole entry): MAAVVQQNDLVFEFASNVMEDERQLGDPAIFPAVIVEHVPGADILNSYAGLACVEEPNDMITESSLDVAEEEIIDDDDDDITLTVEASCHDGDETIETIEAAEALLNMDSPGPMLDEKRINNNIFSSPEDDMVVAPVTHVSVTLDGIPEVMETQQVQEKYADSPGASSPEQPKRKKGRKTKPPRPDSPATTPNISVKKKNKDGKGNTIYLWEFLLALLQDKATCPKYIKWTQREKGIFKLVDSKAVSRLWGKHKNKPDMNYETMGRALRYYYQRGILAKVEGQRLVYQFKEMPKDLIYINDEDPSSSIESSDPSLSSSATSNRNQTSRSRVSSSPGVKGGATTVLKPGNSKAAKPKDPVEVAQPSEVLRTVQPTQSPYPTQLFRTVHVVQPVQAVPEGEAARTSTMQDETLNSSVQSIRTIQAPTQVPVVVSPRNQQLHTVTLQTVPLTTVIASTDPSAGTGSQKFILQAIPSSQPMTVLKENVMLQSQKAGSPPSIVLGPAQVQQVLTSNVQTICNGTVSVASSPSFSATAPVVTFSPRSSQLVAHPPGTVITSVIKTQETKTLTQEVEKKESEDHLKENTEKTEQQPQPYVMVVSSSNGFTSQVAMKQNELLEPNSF

Turning to GTCCCT, the binding signal is 1.15 fold enrichment (6-mer frequency, TF over GST control) with FLI1; 1.29 fold enrichment (6-mer frequency, TF over GST control) with ELK1; 1.2 fold enrichment (6-mer frequency, TF over GST control) in the test with GABPA; 1.24 fold enrichment (6-mer frequency, TF over GST control) with ERG; 1.28 fold enrichment (6-mer frequency, TF over GST control) with ELF1; 1.27 fold enrichment (6-mer frequency, TF over GST control) in the test with EHF. The binding signal in the test with SPI1 was 1.38 fold enrichment (6-mer frequency, TF over GST control); in the test with SPIB, 1.18 fold enrichment (6-mer frequency, TF over GST control); in the test with ELK3, 1.16 fold enrichment (6-mer frequency, TF over GST control); with FEV it was 1.28 fold enrichment (6-mer frequency, TF over GST control); with ETV5, 1.18 fold enrichment (6-mer frequency, TF over GST control); with SPIC, 1.29 fold enrichment (6-mer frequency, TF over GST control). For the same sequence, the binding signal with ELF4 is 1.31 fold enrichment (6-mer frequency, TF over GST control); with ELK4 it was 1.27 fold enrichment (6-mer frequency, TF over GST control); in the test with ETV2, 1.22 fold enrichment (6-mer frequency, TF over GST control); with ELF3, 1.23 fold enrichment (6-mer frequency, TF over GST control); with ETV1, 1.26 fold enrichment (6-mer frequency, TF over GST control).

Take ACTGAC: the binding signal with FLI1 is 1.13 fold enrichment (6-mer frequency, TF over GST control); in the test with ELK1 it was 1.14 fold enrichment (6-mer frequency, TF over GST control); with GABPA, 1.22 fold enrichment (6-mer frequency, TF over GST control); in the test with ERG, 1.17 fold enrichment (6-mer frequency, TF over GST control); with ELF1, 1.22 fold enrichment (6-mer frequency, TF over GST control); with EHF it was 1.16 fold enrichment (6-mer frequency, TF over GST control). In addition, the binding signal with SPI1 is 1.26 fold enrichment (6-mer frequency, TF over GST control); in the test with SPIB, 1.21 fold enrichment (6-mer frequency, TF over GST control); with ELK3, 1.11 fold enrichment (6-mer frequency, TF over GST control); with FEV it was 1.26 fold enrichment (6-mer frequency, TF over GST control); with ETV5, 1.19 fold enrichment (6-mer frequency, TF over GST control); in the test with SPIC, 1.24 fold enrichment (6-mer frequency, TF over GST control). The binding signal with ELF4 is 1.23 fold enrichment (6-mer frequency, TF over GST control); with ELK4 it was 1.11 fold enrichment (6-mer frequency, TF over GST control); with ETV2, 1.3 fold enrichment (6-mer frequency, TF over GST control); with ELF3 it was 1.14 fold enrichment (6-mer frequency, TF over GST control); in the test with ETV1, 1.25 fold enrichment (6-mer frequency, TF over GST control).
